# According to publication PMC11062922 (Nature Chemical Biology, 2023):
# Read-outs that look alike come from different tables or passages of the source.
# What was measured:
# Design in all cases: species or system human, MV4-11 + K-562 + COLO205 + SK-N-BE2 + OVCAR-8
# CDK7 = settings: read-out: apparent Kd, n = 1
# ERCC2 = settings: read-out: apparent Kd, n = 1
# FER = settings: read-out: apparent Kd, n = 1
# PRKAA1 = settings: read-out: apparent Kd, n = 1
# PTK2B = settings: read-out: apparent Kd, n = 1
# PTK2 = settings: read-out: apparent Kd, n = 1
# RPS6KA6 = settings: read-out: apparent Kd, n = 1
# TNK2 = settings: read-out: apparent Kd, n = 1
# LATS1 = settings: read-out: apparent Kd, n = 1
# MARK4 = settings: read-out: apparent Kd, n = 1
# PLK4 = settings: read-out: apparent Kd, n = 1
# PRKCQ = settings: read-out: apparent Kd; compound concentrations: 100 nM and 1000 nM (sheet 'Samples'), CATDS: 8.3428687268584899E-3; n = 1
# STK10 = settings: read-out: apparent Kd, n = 1
# FLT3 = settings: read-out: apparent Kd; compound concentrations:100 nM and 1000 nM (sheet 'Samples'); n = 1
# MYLK3 = settings: read-out: apparent Kd; compound concentrations:100 nM and 1000 nM (sheet 'Samples'); n = 1
# PRKD3 = settings: read-out: apparent Kd; compound concentrations:100 nM and 1000 nM (sheet 'Samples'); n = 1
# [1] = compound concentrations:100 nM and 1000 nM (sheet 'Samples')
smiles,measurement,setting,value
CN(c1ccc(NC(=O)Nc2cccc(Cl)c2)cc1)c1ccnc(N)n1.Cl [GW830707A],potency estimated from few doses,"CDK7; compound concentrations: 100 nM and 1000 nM (sheet 'Samples'), CATDS: 2.70910980037193E-2",25.3 nM
same,potency estimated from few doses,"ERCC2; compound concentrations: 100 nM and 1000 nM (sheet 'Samples'), CATDS: 2.8634029570059099E-2",22.5 nM
same,potency estimated from few doses,"FER; compound concentrations: 100 nM and 1000 nM (sheet 'Samples'), CATDS: 3.09824946210665E-2",19.3 nM
same,potency estimated from few doses,"PRKAA1; compound concentrations: 100 nM and 1000 nM (sheet 'Samples'), CATDS: 2.0241658974681501E-2",51.3 nM
same,potency estimated from few doses,"PTK2B; compound concentrations: 100 nM and 1000 nM (sheet 'Samples'), CATDS: 2.3206005567305101E-2",35.9 nM
same,potency estimated from few doses,"PTK2; compound concentrations: 100 nM and 1000 nM (sheet 'Samples'), CATDS: 2.6556868558213102E-2",26.4 nM
same,potency estimated from few doses,"RPS6KA6; compound concentrations: 100 nM and 1000 nM (sheet 'Samples'), CATDS: 2.8909241119288599E-2",22.1 nM
same,potency estimated from few doses,"TNK2; compound concentrations: 100 nM and 1000 nM (sheet 'Samples'), CATDS: 3.7589632297420301E-2",13.5 nM
Clc1cc(Cl)cc(Nc2ccnc(Nc3cc(Cl)cc(Cl)c3)n2)c1 [GSK175726A],potency estimated from few doses,"CDK7; compound concentrations: 100 nM and 1000 nM (sheet 'Samples'), CATDS: 1.9330129421886999E-2",142 nM
same,potency estimated from few doses,"ERCC2; compound concentrations: 100 nM and 1000 nM (sheet 'Samples'), CATDS: 2.00031391959163E-2",132 nM
same,potency estimated from few doses,"FER; compound concentrations: 100 nM and 1000 nM (sheet 'Samples'), CATDS: 2.0209257750724199E-2",130 nM
same,potency estimated from few doses,"LATS1; compound concentrations: 100 nM and 1000 nM (sheet 'Samples'), CATDS: 8.3705854443938306E-3",1830 nM
same,potency estimated from few doses,"MARK4; compound concentrations: 100 nM and 1000 nM (sheet 'Samples'), CATDS: 9.0821419541050104E-3",1200 nM
same,potency estimated from few doses,"PLK4; compound concentrations: 100 nM and 1000 nM (sheet 'Samples'), CATDS: 9.9833619636259807E-3",805 nM
same,potency estimated from few doses,"PRKAA1; compound concentrations: 100 nM and 1000 nM (sheet 'Samples'), CATDS: 1.70258179859262E-2",183 nM
same,potency estimated from few doses,PRKCQ,1870 nM
same,potency estimated from few doses,"PTK2B; compound concentrations: 100 nM and 1000 nM (sheet 'Samples'), CATDS: 1.7764778222698001E-2",168 nM
same,potency estimated from few doses,"PTK2; compound concentrations: 100 nM and 1000 nM (sheet 'Samples'), CATDS: 2.2055583015587899E-2",111 nM
same,potency estimated from few doses,"RPS6KA6; compound concentrations: 100 nM and 1000 nM (sheet 'Samples'), CATDS: 2.32464475712073E-2",101 nM
same,potency estimated from few doses,"STK10; compound concentrations: 100 nM and 1000 nM (sheet 'Samples'), CATDS: 8.4721916216742802E-3",1710 nM
same,potency estimated from few doses,"TNK2; compound concentrations: 100 nM and 1000 nM (sheet 'Samples'), CATDS: 2.7223225317324601E-2",77.1 nM
CN1C[C@@H]2Cn3c(c(C4=C(c5cn(C)c6ccccc56)C(=O)NC4=O)c4ccccc43)C[C@H]2C1.Cl [RO0320234-001],potency estimated from few doses,CDK7; [1],137 nM
same,potency estimated from few doses,ERCC2; [1],123 nM
same,potency estimated from few doses,FER; [1],94.8 nM
same,potency estimated from few doses,LATS1; [1],1780 nM
same,potency estimated from few doses,MARK4; [1],1210 nM
same,potency estimated from few doses,PLK4; [1],500 nM
same,potency estimated from few doses,PRKAA1; [1],248 nM
same,potency estimated from few doses,PTK2B; [1],193 nM
same,potency estimated from few doses,PTK2; [1],129 nM
same,potency estimated from few doses,RPS6KA6; [1],215 nM
same,potency estimated from few doses,STK10; [1],2020 nM
same,potency estimated from few doses,TNK2; [1],84.4 nM
CNC(=O)c1ccccc1Nc1nc(Nc2ccc(N3CCOCC3)cc2)ncc1Cl.Cl [GSK1576028A],potency estimated from few doses,FER; [1],484 nM
same,potency estimated from few doses,FLT3,616 nM
same,potency estimated from few doses,LATS1; [1],132 nM
same,potency estimated from few doses,MARK4; [1],1370 nM
same,potency estimated from few doses,MYLK3,786 nM
same,potency estimated from few doses,PLK4; [1],13.4 nM
same,potency estimated from few doses,PRKAA1; [1],629 nM
same,potency estimated from few doses,PTK2B; [1],41.8 nM
same,potency estimated from few doses,PTK2; [1],8.08 nM
same,potency estimated from few doses,STK10; [1],681 nM
same,potency estimated from few doses,TNK2; [1],731 nM
Cc1ccc2c(-c3ccncc3)c(-c3ccc(F)cc3)nn2c1.Cl [GW461484A],potency estimated from few doses,CDK7; [1],288 nM
same,potency estimated from few doses,ERCC2; [1],214 nM
same,potency estimated from few doses,FER; [1],259 nM
same,potency estimated from few doses,PLK4; [1],428 nM
same,potency estimated from few doses,PRKAA1; [1],773 nM
same,potency estimated from few doses,PRKD3,2110 nM
same,potency estimated from few doses,PTK2B; [1],354 nM
same,potency estimated from few doses,PTK2; [1],462 nM
same,potency estimated from few doses,RPS6KA6; [1],248 nM
same,potency estimated from few doses,TNK2; [1],328 nM
